Outcome data for 7 compounds are collected here from PubChem BioAssay (EPA / NIEHS).

Inconclusive results are not listed. Calls of active or inactive are those of the source. Rule for the calls: active = hit-call score of the fitted dose curve at least 0.9, where 1 is the maximum; inconclusive = response in the unintended direction; inactive = score below 0.9.

This test is described as follows: ACEA_ER_80hr: ACEA Biosciences xCELLigence Real-Time Cell Analysis on Estrogen Receptor Agonism for Proliferation (AID 2282667). Particulars: T47D proliferation, impedance (xCELLigence), 80 h. The gist of the method:
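Cell-growth kinetics were measured by impedance in T47D cells treated continuously with compound (top 100 uM final, 1:4 steps, 8 points). Activity at 80 h was scored as signal gain over the DMSO baseline.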
Regarding `ClCCBr`, the result was inactive.
The same measure for `Nc1ccc(-c2ccc(N)c(Cl)c2)cc1Cl`: “inactive”; for `N#CCCO`: “inactive”.
As for `CC(C)=C[C@@H]1[C@@H](C(=O)OCc2coc(Cc3ccccc3)c2)C1(C)C`, the compound was called inactive.
The same measure for `Fc1ccc(C2(Cn3cncn3)OC2c2ccccc2Cl)cc1` (configuration not stated): “inactive”; for `N#CCc1ccc(Cl)cc1`: “inactive”.
As for `COC(=O)c1sccc1S(=O)(=O)NC(=O)Nc1nc(C)nc(OC)n1`, the entry is “inactive”.
